This passage reports Potency results from PubChem BioAssay AID1671189 (National Center for Advancing Translational Sciences (NCATS), 2021).

The campaign covered roughly 1,100 compounds. About 70 (6%) were called active. A call without a number means that no potency is given here. Not shown: some 22% with an inconclusive outcome. The call rests on the fitted dose curve; in most records, active means well fitted curve in the direction sought with a large enough effect; inconclusive means small, poorly fitted or top-dose-only effect, or another doubt; inactive means no such curve, though single readings can be large or run the other way. Many of the other results were omitted from the sample, so actives are more common in it than they were.
Potency means the concentration at half of the fitted maximal effect.

In the test the target is Polyunsaturated fatty acid lipoxygenase ALOX12 (Homo sapiens) (UniProt P18054). As to the kind of experiment: Confirmatory qHTS assay for inhibitors of human arachidonate 12S-lipoxygenase (ALOX12): Round 2. To be noted: purified human 12-LOX, xylenol orange absorbance; series mostly up to 125 µM. From the text: Assay Provider: Theodore R. Holman Ph.D. University of California, Santa Cruz, California Human lipoxygenase 12hLO is a member of the closely related lipoxygenase family of enzymes which catalyze the site-specific oxidation of arachidonic acid to various hormone precursor molecules and as such is a candidate for drug development in a variety of disease areas, such as cancer and inflammation. Inhibition of 12hLO activity was screened by utilizing arachidonic acid as a substrate. The extent of hydroperoxide product formation was measured by a secondary chromogenic reaction in which xylenol orange (XO, Sigma-Aldrich, cat. number 39,818-7) reacts with the ferric ions produced from the reaction between the hydroperoxide and ferrous ions. The Fe (III)-XO complex is characterized with red-shifted absorbance at 560 nm. A purified preparation of human 12hLO was supplied by Dr. Holman laboratory, University of California, Santa Cruz.
Polyunsaturated fatty acid lipoxygenase ALOX12 (Homo sapiens), sequence (P18054 whole entry, looked up): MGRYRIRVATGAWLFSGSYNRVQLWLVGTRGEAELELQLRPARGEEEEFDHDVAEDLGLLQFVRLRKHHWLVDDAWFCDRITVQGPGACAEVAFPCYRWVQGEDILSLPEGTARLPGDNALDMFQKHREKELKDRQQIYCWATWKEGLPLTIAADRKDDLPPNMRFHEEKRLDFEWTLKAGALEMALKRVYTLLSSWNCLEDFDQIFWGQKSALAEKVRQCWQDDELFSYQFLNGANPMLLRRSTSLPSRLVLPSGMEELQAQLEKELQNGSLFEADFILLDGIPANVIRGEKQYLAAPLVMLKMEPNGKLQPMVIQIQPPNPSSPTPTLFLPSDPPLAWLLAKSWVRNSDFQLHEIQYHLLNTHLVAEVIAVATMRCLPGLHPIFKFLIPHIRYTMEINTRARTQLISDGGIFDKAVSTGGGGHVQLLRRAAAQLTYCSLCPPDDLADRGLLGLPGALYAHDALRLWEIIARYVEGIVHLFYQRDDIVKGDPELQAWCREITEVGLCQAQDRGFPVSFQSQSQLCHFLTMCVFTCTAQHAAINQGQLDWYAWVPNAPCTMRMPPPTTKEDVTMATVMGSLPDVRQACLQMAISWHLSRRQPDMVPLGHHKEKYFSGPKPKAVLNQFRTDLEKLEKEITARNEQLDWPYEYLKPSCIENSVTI
PROTOCOL TABLE SEQUENCE No. (e.g., 1, 2, 3, etc.); […] (e.g., Cells, Incubation, Reagent, etc.); VALUE; DESCRIPTION 1; Enzyme; 3 uL; 150 nM 12hLO enzyme solution dispensed in 1536-well Greiner black, clear bottom plates. 2; Compound; 23 nL; compounds and controls were added. 3; Incubate; 15 min; room temperature. 4; Substrate; 1 uL; 40 uM arachidonic acid (final concentration). 5; Incubate; 30 min; room temperature. 6; Reagent; 4 uL; Fe-XO solution was added to each well. 7; Incubation; 30 min; room temperature 8; Detector; absorbance; Read 1 at 405 nm absorbance using ViewLux (PerkinElmer) CCD imager. 9; Detector; absorbance; Read 2 at 573 nm absorbance using ViewLux (PerkinElmer) CCD imager. NOTES (numbers refer to sequence above) 1; 150 nM 12hLO (final concentration) in buffer solution (25 mM Hepes, 0.01% Triton X-100, pH 7.0) was dispensed in columns 1, 2, 5-48. Column 1 is neutral (100% activity). Buffer only was dispensed in columns 3 and 4 as no enzyme negative controls. The plates were covered with metal lids with gas-exchange holes. 2; Compounds were pin transferred via a Kalypsys Pin Tool (Wako USA) in column 5 - 48. Control compound was transferred in column 2, titration of nordihydroguaiaretic acid (NDGA, Sigma-Aldrich, N5023) with top concentration of 20 mM in DMSO then 1:3 dilution in duplicate. Dilution factor of 23 nL into 4 uL final assay volume. 3; Covered assay plates were incubated for 15 min at room temperature. 4; Substrate was added to start the reaction; 40 uM arachidonic acid (Sigma-Aldrich, St. Louis, MO) was dispensed throughout the plate. 6; Chromogenic detection reagent solution (divalent iron/xylenol orange, Fe-XO) was added to each well: 200 uM xylenol orange, 300 uM ferrous ammonium sulfate prepared freshly in 50 mM sulfuric acid. 8, 9; Two absorbance readouts were obtained at 405 nm and at 573 nm using a ViewLux high-throughput CCD plate imager (PerkinElmer). The 573 to 405 (Read 2 / Read 1) absorbance ratio was used to compute reaction progress.
For the compound `CCC(=O)NC(c1ccco1)c1cc(Cl)c2cccnc2c1O` (stereo not drawn), the Potency is 2.17 µM (active). As for `CC(=O)N1Cc2ccccc2OC2(CCN([S+](C)(=O)[O-])CC2)C1`, the entry is “inactive”; as for `CNC(C)c1ccc(Oc2ccccc2)cc1` (stereo not drawn), “inactive”. Under `OCC1CN(Cc2ccc(Cl)cc2)CC12CCNCC2` (stereo not drawn) stands “inactive”; under `COc1ccc(N2CC3CCC(C2)N3C(C)=O)cc1`, “inactive”. On to `CN1CC(=O)N(C2CCNCC2)Cc2c1ncnc2N1CCc2ccccc2C1`, for which the Potency result is “inactive”. As for `COc1ccc(-c2nc(C3CC3)nc3c2CN([S+](=O)([O-])c2ccccc2)CC3)cc1`, the entry is “inactive”; as for `CCn1cc(-c2ccc(C)cc2)cc1C(=O)N1CCN(c2ccccn2)CC1`, “inactive”.

As for `O=C1N[C@@H]2CCN(S(=O)(=O)c3ccc(Cl)cc3)[C@@H]2C(=O)N1c1ccc(Oc2ccccc2)cc1`, the Potency is 7.94 µM (active).

Consider `O=C1NCc2ccccc2CC12CCN(Cc1ccccc1Cl)C2` (stereo not drawn), for which the Potency entry was “inactive”. `Cc1cc(C(=O)NC2CCNCC2)c2c(C3CCNCC3)noc2n1`: the Potency entry was “inactive”.

Consider `CNCc1ccccc1Cl`, for which the Potency entry is “inactive”. Under `CN1CCC(C(=O)N2Cc3ccccc3OC3(CCN(C(=O)N(C)C)CC3)C2)CC1` stands “inactive”; under `CC(=O)NC1CC2(CCN(C(=O)Cc3c(C)noc3C)CC2)Oc2ccccc21` (stereo not drawn), “inactive”. Under `O=[S+]([O-])(c1ccccc1)N1CC(Oc2ccc(F)c(F)c2)C1` stands “inactive”; under `O=C(O)c1ccc(-c2cnccn2)cc1`, “inactive”. In the case of `Cn1nc(C2CCNC2)c2c(C(=O)NCc3ccncc3)cc(C3CC3)nc21` (stereo not drawn), the Potency result is “inactive”. Take `C=CCNc1oc(-c2cccc3ccccc23)nc1C#N`: the Potency entry is “inactive”.

As to `CCC(=O)N1Cc2ccccc2CC2(CCN(Cc3ccncc3)CC2)C1`, the Potency result is “inactive”.

As to `O=C(c1ccc(Cl)cc1)N1CC2(CCCN(Cc3ccc(Cl)cc3)C2)Cc2ccccc21` (stereo not drawn), the Potency is 4.94 µM (active). On to `O=C1CCN(C(=O)[C@@H]2CCCN2Cc2ccc(C(F)(F)F)cc2)CCCCCCN1`, for which the Potency result is “inactive”. Under `CN1CCC2(Cc3ccccc3CN(C(=O)Cc3cccc(Cl)c3)C2)C1` (stereo not drawn) stands “inactive”; under `CC(=O)NC(C)c1cc(F)c2cccnc2c1O` (stereo not drawn), 17.2 µM (active).

With `CNC(C)c1cccc(OC)c1` (stereo not drawn), the Potency result was “inactive”.

On to `O=C(c1cc(C2CC2)nc2c1c(C1CCCN1)nn2-c1ccccc1)N1CCC(F)CC1` (stereo not drawn), for which the Potency entry is “inactive”.

With `Cc1cc(C)cc(CN2CCC3(Cc4ccccc4CNC3=O)C2)c1` (stereo not drawn), the Potency entry is “inactive”. As for `O=C(Nc1ccccc1)O[C@@H]1CO[C@H]2[C@@H]1OC[C@@H]2n1nnnc1SCc1ccco1`, the entry is “inactive”; as for `CCOC(=O)Cn1c(=O)n(-c2ccccc2OC)c2nc(-c3ccccc3F)nc(C(N)=O)c21`, 11 µM (active). Under `CCCCNc1oc(-c2cccc3ccccc23)nc1C#N` stands 19.3 µM (active). Under `O=C(O)c1cccc(-c2cnc3ccccc3c2)c1` stands “inactive”; under `CC(=O)N1Cc2ccccc2CC2(CCN(Cc3ccncc3)C2)C1` (stereo not drawn), “inactive”. `COc1cccc([S+](=O)([O-])N2CC(Oc3ccc(F)c(F)c3)C2)c1`: the Potency result was “inactive”. Under `CN1CC(=O)N(C2CCCNCC2)Cc2c1ncnc2N1CCCC(O)C1` (stereo not drawn) stands “inactive”; under `O=C(C1CCCC1)N1Cc2ccccc2CC2(CCN(Cc3cccnc3)C2)C1` (stereo not drawn), “inactive”; under `CN1CC(=O)N(C2CCCNC2)Cc2c(NC3CCC3)ncnc21` (stereo not drawn), “inactive”. Turning to `CCCC(=O)N1Cc2ccccc2CC2(CCN(Cc3ccc(O)cc3)C2)C1` (stereo not drawn), the Potency result is “inactive”.

In the case of `CCNC(=O)N[C@@H]1C=C[C@@H](c2c(C)nn(-c3ccc(OC)cc3)c2C)C1`, the Potency result was “inactive”. As for `O=C1Nc2ccccc2CN(C/C=C/c2ccccc2)C12CCNC2` (stereo not drawn), the entry is “inactive”. As for `COc1ccccc1C(=O)N1CCn2c(nnc2C2CCNCC2)C1`, the entry is “inactive”.

In the case of `C[C@]1(CO)[C@H]2Cc3sc(NC(=O)c4ccnc(Cl)c4)nc3[C@@H](CC(=O)O)[C@]2(C)CC[C@H]1O`, the Potency entry was “inactive”. Under `COc1ccc(-c2cc(-c3cccc(CO)c3)cn3cncc23)cc1` stands 28.2 µM (active); under `O=C(Nc1ccc(-c2cccc(F)c2)cc1)C1CCCN1Cc1cnc[nH]1` (stereo not drawn), “inactive”; under `CN1CC(=O)N(C2CCCNCC2)Cc2c1ncnc2N1CCC(N2CCCCC2)CC1` (stereo not drawn), “inactive”. As for `COc1cccc(CNc2ccc([S+](=O)([O-])Nc3cc4ccccc4s3)cc2)c1O`, the figure is 19.3 µM (active); as for `O=C1NC2(Cc3ccccc31)CN(C(=O)c1ccc3c(c1)OCO3)C2`, “inactive”; as for `CC(C)c1ccc(CNC(=O)C2CCN(c3cc(C(F)(F)F)ncn3)CC2)cc1`, “inactive”. As to `CCCC(=O)N1Cc2ccccc2CC2(CCN(Cc3ccccc3)CC2)C1`, the Potency result was “inactive”.

As for `COc1ccccc1CNC(=O)Nc1cccs1`, the Potency was 21.7 µM (active). As for `CC(C)Nc1oc(-c2cccc3ccccc23)nc1C#N`, the entry is “inactive”; as for `COCCNC(=O)c1cc(C2CC2)nc2onc(C3CCCN3)c12` (stereo not drawn), “inactive”; as for `CCC(C)Cn1c(/C=C/c2ccccc2)nc2ccccc21` (stereo not drawn), “inactive”. Under `COCCNC(=O)c1cc(C)nc2onc(C3CCCNC3)c12` (stereo not drawn) stands “inactive”. Under `Cc1ccc2nc(C3CCCN(Cc4ccccc4)C3)[nH]c(=O)c2c1` (stereo not drawn) stands “inactive”.
